This is an account of results in PubChem BioAssay (EPA / NIEHS).

Molecules are shown by their SMILES. Inconclusive results are not listed. Activity calls are given as the source filed them. Rule for the calls: active = hit-call score of the fitted dose curve at least 0.9, where 1 is the maximum; inconclusive = response in the unintended direction; inactive = score below 0.9.

The nature of the assay: Tanguay_ZF_120hpf_OTIC_legacy: (Legacy) Oregon State University Tanguay Lab 120 Hour Post-fertilization zebrafish Assay for Otic Vesicle Malformation (AID 2283639). How it is done: Tanguay_ZF_120hpf_legacy is a whole embryo, multiplexed endpoint assay using zebrafish larvae exposed for 120 hours post fertilization on a 96-well plate.Tanguay_ZF_120hpf_OTIC_legacy is one of one assay component(s) measured or calculated from the Tanguay_ZF_120hpf_legacy assay. It is designed to make measurements of zebrafish development as detected with brightfield microscopy of developing zebrafish embryos.Data from the assay component Tanguay_ZF_120hpf_OTIC_legacy was analyzed into 1 assay endpoints. This assay endpoint, Tanguay_ZF_120hpf_OTIC_legacy, was analyzed in the positive analysis fitting direction relative to DMSO as the negative control and baseline of activity. Using a type of morphology reporter, gain-of-signal activity can be used to understand changes in developmentals as they relate to the whole embryo. To generalize the intended target to other relatable targets, this assay endpoint is annotated to the zebrafish development intended target family, where the subfamily is otic vesicle morphogenesis.
Zebrafish husbandry: Tropical 5D wild-type adult zebrafish were housed in at an approximate density of 1000 per 100 gallon tank at the Sinnhuber Aquatic Research Laboratory, Oregon State University, Corvallis, OR. Each tank was kept at standard laboratory conditions of 28C on a 14-h light/10-h dark photoperiod in fish water consisting of reverse osmosis water supplemented with a commercially available salt (Instant Ocean). Spawning funnels were placed into the tanks the night prior, and embryos were collected and staged. […] Ten microliters of each row of dilution plate 2 was added to 2 exposure plates. The final DMSO concentration used was 0.64% (vol/vol). Thirty-two embryos were also exposed to 5uM trimethyltin chloride (positive control). Plates were sealed to prevent evaporation and foil covered to reduce light exposure and kept in a 28C incubator. Embryos were statically exposed until 120 hpf. At 24 hpf, embryos were assessed for photomotor response using a custom photomotor response analysis tool (PRAT) and for developmental toxicity endpoints (MO24: mortality at 24 hpf, DP: developmental progression, SM: spontaneous movement, and NC: notochord distortion). At 120 hpf, locomotor activity was measured using Viewpoint Zebralab and assessed for 18 endpoints. Zebrafish acquisition and analysis program (ZAAP), a custom program designed to inventory, acquire, and manage zebrafish data, was used to collect developmental endpoints as either present or absent (i.e., binary responses were recorded). If mortality occurred for an embryo (at either 24 or 120 hpf), the non-mortality endpoints were not measured.
With `OC[C@@H](O)[C@@H](O)[C@H](O)[C@H](O)CO`, the outcome was inactive.
In the case of `COc1cc(-c2nc(NC(=O)c3cc4cc(C)cc(C)c4n3CC(=O)O)sc2CCC2CCCCC2)c(OC)cc1Cl`, the compound was called inactive.
To `Oc1ccc2c(c1)OC[C@@H](N1CCC(O)(c3ccc(F)cc3)CC1)[C@H]2O` belongs “inactive”.
For `CN1CCN(Cc2cc(-c3ccc4[nH]c(=O)oc4c3)co2)[C@@H](c2ccc(F)cc2)C1`, the call was inactive.
As for `C[Si]1(C)O[Si](C)(C)O[Si](C)(C)O[Si](C)(C)O1`, the entry is “inactive”.
As for `CC=Cc1ccc(O)c(OC)c1`, the entry is “inactive”.
Take `CCCCCCCCCCCCCCCC`: the outcome was inactive.
As for `COc1ccc2c(c1)c(CC(=O)O)c(C)n2C(=O)c1ccc(Cl)cc1`, the entry is “inactive”.
As for `CCCCC(CC)COC(=O)CC(C(=O)OCC(CC)CCCC)S(=O)(=O)O` (stereo not given), the entry is “inactive”.
`CC(C)c1ccc(C(=O)N=C(N)N)cc1S(C)(=O)=O`: the outcome was inactive.
`CCCCCCC(=O)OCC`: the result was inactive.
To `CNC(=O)[C@H]1O[C@@H](n2cnc3c(NCc4cc(Cl)ccc4OCc4cc(C)no4)ncnc32)[C@H](O)[C@@H]1N` belongs “inactive”.
As for `C1CCC(SSC2CCCCC2)CC1`, the entry is “inactive”; as for `CCCCCCCCCCC`, “inactive”; as for `NS(=O)(=O)c1cc2c(cc1Cl)NCNS2(=O)=O`, “inactive”.
As for `CCCCCCOCCO`, the entry is “inactive”.
For the compound `CC(CO)OC(C)CO` (stereo not given) (tested in a mixture with another compound), the compound was called inactive.
As for `CCOc1ccc2c(c1)C(C)=CC(C)(C)N2`, the entry is “inactive”.
To `Cc1oc(-c2ccccc2)nc1CCOc1cccc2c1ccn2CCC(=O)O` belongs “inactive”; to `Cc1ccc(Cl)cc1`, “inactive”.
As for `CC1=C(/C=C/C(C)=C/C=C/C(C)=C/CO)C(C)(C)CCC1`, the entry is “inactive”.
As to `COc1cc(S(=O)(=O)O)c(C)cc1N=Nc1c(O)ccc2cc(S(=O)(=O)O)ccc12`, the outcome was inactive.
To `Cc1ccc(C)c(C)c1` belongs “inactive”; to `CCCCCCCCCCO`, “inactive”.
`CC(C)(C)c1cc(O)c(C(C)(C)C)cc1O`: the outcome was inactive.
As for `CN1CCCC1=O`, the entry is “inactive”; as for `NC(=O)Cn1c(=O)cc(CCN2CCN(c3nccc4sccc34)CC2)c2ccc(F)cc21`, “inactive”; as for `O=c1[nH]cc(F)c(=O)[nH]1`, “inactive”.
To `O=[N+]([O-])C(CO)(CO)CO` belongs “inactive”.
As for `COCCOC[C@H](CC1(C(=O)NC2CCC(C(=O)O)CC2)CCCC1)C(=O)Oc1ccc2c(c1)CCC2` (stereo not given in full), the entry is “inactive”; as for `Oc1ccc2ccccc2c1N=Nc1ccccc1`, “inactive”; as for `Cc1cc(=O)[nH]c(=S)[nH]1`, “inactive”.
In the case of `CCc1c(C(=O)NN2CCCCC2)nn(-c2ccc(Cl)cc2Cl)c1-c1ccc(Br)cc1`, the call was inactive.
As for `Cc1ccccc1Cl`, the entry is “inactive”; as for `CCCCCC(=O)O`, “inactive”; as for `O=C(N[C@@H](Cc1ccccc1)[C@@H](O)C(=O)N1C[C@@H](O)[C@@H](O)C1)c1cc2cc(Cl)ccc2[nH]1`, “inactive”.
As for `CC(=O)C(C)=CC1C(C)=CCCC1(C)C` (stereo not given), the entry is “inactive”; as for `C[C@]12C=CC(=O)C=C1CC[C@@H]1[C@@H]2C(=O)C[C@@]2(C)[C@H]1CC[C@]2(O)C(=O)CO`, “inactive”; as for `C=CCc1ccc(O)c(OC)c1`, “inactive”.
`CC1(C)CC(N=C=O)CC(C)(CN=C=O)C1` (stereo not given): the compound was classed as inactive.
